# Rows were chosen to be rich in hits. Some 21% of all compounds tested hit in one or more screens of this group.
# NS1 function inh: influenza NS1 inhibition; Potency, µM (top dose mostly 46.1 µM), inactives show at the highest dose activity, positive = more growth; actives 0.4% (n = 270,000); calls by dose curve; note: potency is the fitted concentration of half-maximal effect; actives are rising curves; nearly all actives have a fitted effect of over 50% in size
#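 Compounds were scored for reversing the slow growth caused by influenza A NS1 in S. cerevisiae, measured by optical density at 600 nm. Assay medium contained 2% galactose at pH 6.0; NS1-free yeast of the same strain were the positive control.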
# Pf growth 48h: P. falciparum growth inhibition at 48 hours (one generation); actives 5.9% (n = 310,000); Potency, µM (doses to about 28.7 µM), for inactives: at the top dose activity change, negative = inhibition, usual class: inhibitors; P. falciparum luciferase growth in erythrocytes, 48 h; note: potency is the fitted concentration of half-maximal effect; % is set by controls: 0 for no effect and ±100 for the full control effect
#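 Growth was read as firefly luciferase luminescence after a 48 h, 37 C, 5% CO2 exposure of compounds to reporter-bearing P. falciparum cultures (0.1% parasitemia, 2% hematocrit final) in Albumax-supplemented RPMI 1640.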
# CHX counter: counter-screen hit for Shiga toxin inhibitors, cycloheximide. max response, %. actives 12% (n = 300,000). cell reporter, cycloheximide protein synthesis inhibition counterscreen. AID 2314; in the data active = max response mostly above about 13%, no sharp cut-off; inactive = mostly below about 14%; note: read at 38.3 µM for the half of the compounds with a filed dose; 0% is about no effect
# Pf growth 96h: P. falciparum growth inhibition at 96 hours. AID 504834. actives 6.9% (n = 320,000). P. falciparum luciferase reporter growth, 96 h. Potency, µM (titrated, usually from 28.7 µM), for inactives: top-dose activity change, negative = inhibition, actives largely listed as inhibitors; note: potency is the fitted concentration of half-maximal effect; % is set by controls: 0 for no effect and ±100 for the full control effect
#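 Parasite growth measured via integrated firefly luciferase reporter in P. falciparum. Infected erythrocytes at 2% hematocrit, 0.05% parasitemia final were treated 96 hours at 37 C under 5% CO2, and luminescence was read.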
# FBPA Giardia inh: inhibitors of Giardia lamblia fructose-1,6-bisphosphate aldolase; A8B2U2; purified Giardia FBPA; Potency, µM (series often up to 59.6 µM), for the others: top-dose activity, negative = inhibition, hits mostly inhibitors; actives 0.71% (n = 290,000); note: potency is the fitted concentration of half-maximal effect; % is set by controls: 0 for no effect and ±100 for the full control effect; nearly all actives have a fitted effect of over 55% in size
# Target sequence (A8B2U2 whole entry, looked up): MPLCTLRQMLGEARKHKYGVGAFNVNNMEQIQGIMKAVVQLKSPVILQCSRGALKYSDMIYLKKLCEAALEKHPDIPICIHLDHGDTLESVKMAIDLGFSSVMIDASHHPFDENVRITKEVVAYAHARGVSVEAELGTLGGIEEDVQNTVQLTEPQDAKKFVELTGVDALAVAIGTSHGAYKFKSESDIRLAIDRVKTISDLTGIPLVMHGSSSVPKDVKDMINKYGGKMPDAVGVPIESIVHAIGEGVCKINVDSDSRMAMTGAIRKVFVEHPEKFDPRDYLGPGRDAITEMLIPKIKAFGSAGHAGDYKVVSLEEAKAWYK
#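 40 nM FBPA preincubated 10 min at RT with compound (up to 57.5 uM final), then substrate plus GAPDH/TPI/NAD/arsenate coupling and diaphorase/resazurin added. Fluorescence read after 20 min at RT, 525/598 nm.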
# Shiga inhibitor: Shiga toxin inhibition; actives 9.2% (n = 290,000); inhibition, % at 38.7 µM; AID 2315; Vero cells, Shiga toxin protein synthesis inhibition reporter; in the data active = inhibition mostly above about 28%, no sharp cut-off; inactive = mostly below about 43%; note: 0% is about no effect
# An asterisk follows results filed as active; ? = inconclusive; / = no result given; [ ] = dose if it differs, or a comment. Unless noted, calls come from the whole dose curve; as a rule, active = well fitted curve in the direction sought with a large enough effect; inconclusive = small, poorly fitted or top-dose-only effect, or another doubt; inactive = no such curve, though single readings can be large; an effect the other way counts as inactive or inconclusive.
SMILES,NS1 function inh,Pf growth 48h,CHX counter,Pf growth 96h,FBPA Giardia inh,Shiga inhibitor
COC(=O)NC(c1ccccc1)C1(C(=O)OC)C(=O)Cc2ccccc21 (stereo unspecified),/,/,/,/,-9%,/
O=C(c1cccc2ccccc12)C1CCCN(C(=O)CCc2cnccn2)C1 (stereo unspecified),-5%,-18%,15*,?,0%,14
COC(=O)CNC(c1ccccc1Cl)c1cc(Br)ccc1NS(=O)(=O)c1ccc(C)cc1 (stereo unspecified),4%,3.3µM*,9,-10%,-1%,-7
COC(=O)[C@@H](NCc1cccc(CN([C@H](C(=O)OC)C(C)C)S(C)(=O)=O)c1)C(C)C,1%,?,1,15µM*,-9%,-1
c1ccc2c(NCCN3CCOCC3)nc(-c3ccc4c(c3)OCO4)nc2c1,/,/,/,/,-9%,/
CCC(CC)c1nc2ccccc2c(=O)[nH]1,-2%,11%,6,-1%,3%,-10
Cc1ccc(CCNC(=O)C2CCCN(C(=O)N(C)C)C2)cc1 (stereo unspecified),4%,/,-2,-6%,0%,-4
CCOc1cc(CNc2ccc(S(N)(=O)=O)cc2)cc(Cl)c1OC,-3%,3%,-2,-3%,-2%,4
Cc1cc(NC(=O)CSc2nc3ccccc3cc2C#N)no1,-13%,21%,17,12%,4%,39*
Cc1cc(F)ccc1S(=O)(=O)N(C(=O)c1ccncc1)c1ccc(OC(=O)c2ccncc2)cc1,-6%,-18%,-1,?,5%,-14
Cc1cc2nc3c(nc2cc1C)CCCC3,-4%,96%,59*,48%,10%,108*
COc1cccc(C2c3[nH]c4ccccc4c3C[C@H]3C(=O)N(C4CC4)CC(=O)N23)c1 (stereo partly specified),3%,3.3µM*,-3,1.9µM*,3%,-6
Cc1cc(C(=O)N(C)C2CCCCC2)no1,3%,6%,-1,30%,/,4
O=C(Nc1ccc(O)c(-c2nc3ccccc3o2)c1)C1(c2ccc(Cl)cc2)CCCC1,-13%,2.3µM*,14,?,-1%,8
O=C1CCN(CCc2ccccc2)CCN1[C@H](CSc1ccc(Br)cc1)Cc1ccccc1,-52%,13µM*,-5,8.3µM*,-4%,-5
CC(=O)c1sc(N)c(C(=O)OC(C)C)c1C,-15%,66%,19*,130%,-1%,24
N#Cc1ccc(NC(=O)c2cc(-c3cccs3)on2)cc1,2%,-39%[1.15 µM],-2,-1%,1%,-11
Cc1ccc(N/N=C(\C#N)C(N)=S)c(C)c1,-56%,4%,13*,?,-10%,41
O=C(NNC(=O)c1ccc(-c2ccccc2)cc1)c1ccccc1,5%,94%,20*,?,3%,67*
Cc1ccc(-c2nnc(N(C)C(=O)c3cccnc3)s2)cn1,-4%,32%,10,1%[5.75 µM],0%,16
CCCC(=O)Nc1ccc(C(=O)NNC(=O)c2cccc([N+](=O)[O-])c2)cc1,-2%,96%,-2,14%,1%,-5
CC(=O)Nc1cccc(NC(=O)CSc2nc(=O)n3cccc(C)c3n2)c1,/,0%,/,1%,/,/
O=C1C=C(N2CCOCC2)C2(CCCCC2)O1,-4%,?,28*,28%,-1%,85
CCN1CCN(c2ccc(NC(=O)c3ccccc3F)cc2Cl)CC1,/,109%,19*,-13%,-6%,115*
COC(=O)Nc1nnc(-c2ccccc2OC)s1,-8%,124%,38*,162%,-8%,74*
CN1CCN(C(=O)/C=C/c2cn(-c3ccccc3)nc2-c2ccc3c(c2)OCCO3)CC1,0%,12µM*,-5,?,-6%,-17
CCCCNc1ncnc2c1cnn2-c1ccc(C)cc1C,-181%,?,15*,?,-8%,14
COc1cc(/C=C/C(=O)OCC(=O)N2CCCC2)ccc1OCC#N,/,-8%,/,?,/,/
COCCN(C(=O)CC1C(=O)NCCN1CC(c1ccccc1)c1ccccc1)C(C)C (stereo unspecified),3%,?,0,10µM*,-21%,8

# Source: PubChem BioAssay (National Center for Advancing Translational Sciences (NCATS))
